# According to PubChem BioAssay (NCATS):
# Results filed as inconclusive are left out. Where a call stands in place of a potency, no number is given. The source made the active and inactive calls. Unless noted, the call rests on the fitted dose curve; in most records, active means well fitted curve in the direction sought with a large enough effect; inconclusive means small, poorly fitted or top-dose-only effect, or another doubt; inactive means no such curve, though single readings can be large; an effect the other way counts as inactive or inconclusive.
# Columns and labels:
# [1] = target: Calcium and integrin-binding protein 1 (Homo sapiens) (UniProt Q99828); test: Validation qHTS for Identification of Calcium Integrin Binding protein 1 (CIB1) Competitor (AID 1508618)
# In short: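 CIB1-GST (1 uM final) in 5 mM HEPES pH 7.4, 125 mM NaCl, 5 mM CaCl2, 0.01% Tween20 was preincubated 15 min at room temperature with compound (up to 114 uM), then FITC-alphaIIb peptide (100 nM) added for 15 min; fluorescence polarization read.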
# [2] = Primary qHTS for small molecule stabilizers of the endoplasmic reticulum resident proteome: Secreted ER Calcium Modulated Protein (SERCaMP) assay (AID 1508630); further: potency means the concentration at half of the fitted maximal effect
# In short: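 GLuc-SERCaMP-expressing SH-SY5Y cells, pretreated 16 h with compound, are challenged with thapsigargin to empty ER calcium stores; after 4 h, coelenterazine is added directly to the medium and luminescence is imaged.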
# [3] = Counterscreen qHTS for small molecule stabilizers of the endoplasmic reticulum resident proteome: GLuc-NoTag assay (AID 1508627);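 further: SH-SY5Y cells given compound then 100 nM thapsigargin to empty ER calcium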
# In short: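 SH-SY5Y cells stably expressing constitutively secreted GLuc without SERCaMP tag, exposed to compound for 19 hr, then to 100 nM thapsigargin for 4 hr at 37C. Medium luciferase was read by coelenterazine luminescence without lysis.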
# [4] = Confirmatory qHTS for small molecule stabilizers of the endoplasmic reticulum resident proteome: Secreted ER Calcium Modulated Protein (SERCaMP) assay (AID 1508628); further: nearly all actives have a fitted effect of over 40% in size; further: potency means the concentration at half of the fitted maximal effect
# In short: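 SH-SY5Y cells stably expressing GLuc-SERCaMP, treated 16 h with compound (primary 1.53, 7.67, 38.3 uM; confirmation 11 concentrations, up to 76.6 uM), then 100 nM thapsigargin for 4 h. Secreted Gaussia luciferase in medium read by coelenterazine luminescence.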
# Papain (Carica papaya) = Papain (Carica papaya) (UniProt P00784); test: Primary qHTS assay for inhibitors of the protease papain (AID 1645873);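 further: papain turnover of Z-FR-AMC read as the AMC fluorescence gain over 10 min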
# [5] = Cell Viability qHTS for small molecule stabilizers of the endoplasmic reticulum resident proteome (AID 1508629); conditions: cell viability counter-screen, 100 nM thapsigargin for final 4 h;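 further: human SH-SY5Y neuroblastoma cells carrying the GLuc-SERCaMP reporter; compound exposure about 46 h in total before the viability read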
# [6] = target: Catechol O-methyltransferase (Homo sapiens) (UniProt P21964); test: Confirmatory Screen for Target Class Profiling of Small Molecule Inhibitors of Methyltransferases (AID 1745852; calls by dose curve; further: potency means the concentration at half of the fitted maximal effect); conditions: MTase-Glo luminescence, SAH detection, recombinant enzyme; measured here: COMT max response; stronger effect = lower value
# [7] = target: Guanidinoacetate N-methyltransferase (Homo sapiens) (UniProt Q14353); test: as above; conditions: MTase-Glo luminescence, SAH detection, recombinant enzyme; activity change, negative = inhibition: at 57.3 µM (top of the series)
# [8] = target: Nicotinamide N-methyltransferase (Homo sapiens) (UniProt P40261); test: as above; conditions: MTase-Glo luminescence, SAH detection, recombinant enzyme; measured here: NNMT max response; stronger effect = lower value
# [9] = target: Phenylethanolamine N-methyltransferase (Homo sapiens) (UniProt P11086); test: as above; conditions: MTase-Glo luminescence, SAH detection, recombinant enzyme; measured here: PNMT max response; stronger effect = lower value
# Chain of Phenylethanolamine N-methyltransferase (Homo sapiens) (P11086 whole entry, looked up): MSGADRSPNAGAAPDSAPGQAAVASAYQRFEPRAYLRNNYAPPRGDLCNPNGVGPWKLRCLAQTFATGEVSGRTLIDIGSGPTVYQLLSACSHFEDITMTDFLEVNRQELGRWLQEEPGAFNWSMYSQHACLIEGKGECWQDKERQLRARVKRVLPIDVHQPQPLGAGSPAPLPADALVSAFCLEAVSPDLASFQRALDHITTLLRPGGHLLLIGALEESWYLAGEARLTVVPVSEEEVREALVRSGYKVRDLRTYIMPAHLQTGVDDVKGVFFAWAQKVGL
# Chain of Calcium and integrin-binding protein 1 (Homo sapiens) (Q99828 whole entry, looked up): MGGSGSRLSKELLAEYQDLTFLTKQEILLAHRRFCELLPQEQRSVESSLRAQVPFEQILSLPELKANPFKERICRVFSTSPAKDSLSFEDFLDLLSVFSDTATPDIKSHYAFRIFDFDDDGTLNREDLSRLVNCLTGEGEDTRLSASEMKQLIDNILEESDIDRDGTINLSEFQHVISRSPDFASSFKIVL
# Chain of Papain (Carica papaya) (P00784 whole entry, looked up): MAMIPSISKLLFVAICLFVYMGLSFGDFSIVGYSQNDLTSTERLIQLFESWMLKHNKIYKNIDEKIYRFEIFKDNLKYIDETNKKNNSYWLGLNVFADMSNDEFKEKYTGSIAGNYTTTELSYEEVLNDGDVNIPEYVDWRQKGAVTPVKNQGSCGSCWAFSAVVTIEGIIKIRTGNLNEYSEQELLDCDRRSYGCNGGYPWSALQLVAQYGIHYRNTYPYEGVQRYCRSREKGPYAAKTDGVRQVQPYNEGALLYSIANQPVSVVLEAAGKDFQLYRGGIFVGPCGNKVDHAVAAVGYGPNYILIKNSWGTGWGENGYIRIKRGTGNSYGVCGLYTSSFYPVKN
# Chain of Catechol O-methyltransferase (Homo sapiens) (P21964 whole entry, looked up): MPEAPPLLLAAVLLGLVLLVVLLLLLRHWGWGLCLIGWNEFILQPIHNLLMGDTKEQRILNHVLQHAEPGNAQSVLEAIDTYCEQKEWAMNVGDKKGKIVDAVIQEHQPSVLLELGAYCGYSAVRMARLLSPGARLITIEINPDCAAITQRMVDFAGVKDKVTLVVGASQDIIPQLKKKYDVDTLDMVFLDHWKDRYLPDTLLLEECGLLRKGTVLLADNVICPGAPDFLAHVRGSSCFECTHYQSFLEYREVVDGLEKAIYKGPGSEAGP
# Chain of Nicotinamide N-methyltransferase (Homo sapiens) (P40261 whole entry, looked up): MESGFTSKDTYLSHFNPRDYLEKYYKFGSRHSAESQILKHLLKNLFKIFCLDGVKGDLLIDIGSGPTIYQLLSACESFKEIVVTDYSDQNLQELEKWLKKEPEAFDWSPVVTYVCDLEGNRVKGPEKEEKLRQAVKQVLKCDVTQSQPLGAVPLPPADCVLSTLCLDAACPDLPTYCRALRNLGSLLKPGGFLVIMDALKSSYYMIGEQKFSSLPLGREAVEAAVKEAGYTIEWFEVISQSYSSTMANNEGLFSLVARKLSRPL
smiles,measurement,setting,value
COc1cccc(OC)c1OCCNCC1CSc2ccccc2O1 (stereo unspecified),Potency,[1],inactive
same,Potency,[2],inactive
Cc1nc(N=Nc2ccc(S(=O)(=O)O)cc2S(=O)(=O)O)c(COP(=O)(O)O)c(C=O)c1O,Potency,[1],inactive
same,Potency,[3],inactive
same,Potency,[4],inactive
same,Potency,[2],inactive
same,Potency,Papain (Carica papaya),inactive
NC(C(=O)N[C@@H]1C(=O)N2C(C(=O)O)=C(Cl)CS[C@H]12)c1ccccc1 (stereo partly specified),Potency,[1],inactive
CC(N)(Cc1ccc(O)c(O)c1)C(=O)O (stereo unspecified),Potency,[1],inactive
NC1CCN(O)C1=O (stereo unspecified),Potency,[1],inactive
C=CC1(C)CC(=O)C2(O)C(C)(O1)C(OC(C)=O)C(O)C1C(C)(C)CCC(O)C12C (stereo unspecified),Potency,[1],inactive
same,Potency,[2],inactive
COc1cc(/C=C(\C#N)C(=O)c2ccc(O)c(O)c2)cc(I)c1O,Potency,[1],inactive
same,max response,[5],17.8% (inactive)
same,Potency,[2],11.2 µM (active)
same,activity,[6],13.9%
same,Potency,[7],24.3 µM (active)
same,activity,[8],-5.85%
same,activity,[9],1.08%
Cc1ccccc1/C=C/C1=NCCN1,Potency,[1],inactive
same,Potency,[4],11.2 µM (active)
same,Potency,Papain (Carica papaya),inactive
Cn1c(=O)c2[nH]c(C3CCCC3)nc2n(C)c1=O,Potency,[1],inactive
same,Potency,[2],inactive
CCCCOC(=O)NS(=O)(=O)c1sc(CC(C)C)cc1-c1ccc(Cn2c(CC)nc3c(C)cc(C)nc32)cc1,Potency,[1],inactive
same,Potency,[4],15.8 µM (active)
same,Potency,Papain (Carica papaya),inactive
NC(=O)CNCCC(c1ccccc1)c1ccccc1,Potency,[1],inactive
same,Potency,[2],inactive
same,Potency,Papain (Carica papaya),inactive
CCCCCCCCCCCCCCC[C@H](O)[C@H](N)CO,Potency,[1],inactive
same,Potency,[3],inactive
same,Potency,[4],inactive
same,max response,[5],-0.696% (inactive)
same,Potency,Papain (Carica papaya),inactive
CN1CCCC1CCOC(C)(c1ccccc1)c1ccc(Cl)cc1 (stereo unspecified),Potency,[1],inactive
same,max response,[5],8.32% (inactive)
same,Potency,Papain (Carica papaya),inactive
COC(=O)[C@H](NC(=O)c1cc(-c2ccccc2)nc2ccccc12)c1ccccc1,Potency,[1],inactive
same,Potency,[2],inactive
[N-]=[N+]=Nc1ccc(C(=O)CSC[C@H](NC(=O)CC[C@H](N)C(=O)O)C(=O)NCC(=O)O)cc1,Potency,[1],inactive
same,Potency,[2],inactive
Nc1ccc(-c2ccc3ccccc3n2)cc1,Potency,[1],inactive
same,Potency,[3],inactive
same,max response,[5],-7.29% (inactive)
OC[C@H]1O[C@@H](n2cnc3cncnc32)[C@H](O)[C@@H]1O,Potency,[1],inactive
same,Potency,[2],inactive
same,Potency,Papain (Carica papaya),inactive
CC(C)C[C@H](NC(=O)[C@H](O)[C@H](N)Cc1ccccc1)C(=O)O,Potency,[1],inactive
same,Potency,[2],inactive
same,Potency,Papain (Carica papaya),inactive
NC(N)=[N+]1CCc2ccccc2C1,Potency,[1],inactive
same,Potency,[2],inactive
same,Potency,Papain (Carica papaya),inactive
N=C(N)c1ccc(OCCCCCOc2ccc(C(=N)N)cc2)cc1 (tested in a mixture with another compound),Potency,[1],inactive
same,Potency,[2],inactive
same,Potency,Papain (Carica papaya),inactive
O=C(O)C1CCCNC1 (stereo unspecified),Potency,[1],inactive
same,Potency,[2],inactive
same,Potency,Papain (Carica papaya),inactive
c1ccc2c(c1)CC(N1CCN(c3cccc4c3OCCO4)CC1)C2,Potency,[1],inactive
same,Potency,[2],inactive
same,Potency,Papain (Carica papaya),inactive
COc1ccc(C(=O)NCc2cccnc2)cc1C(=O)NCc1cccnc1,Potency,[1],inactive
same,Potency,[2],inactive
same,Potency,Papain (Carica papaya),inactive
